# Experimental data: PubChem BioAssay (EPA / NIEHS)
# Values joined by “and” are separate entries in the source; they are usually repeats but may differ in a detail not shown here. Identical values can stand only once. Records with an inconclusive call do not appear. Some structures have more than one record in an assay (separate samples or runs), and their calls can disagree. Active and inactive are the calls of the source. How the source made its calls: active means hit-call score of the fitted dose curve at least 0.9, where 1 is the maximum; inconclusive means response in the unintended direction; inactive means score below 0.9.
# Tested on: turtle Estrogen Receptor (ERa), gene 101933533
# Assay: ATG_trERa_XSP2: Attagene TRANS-FACTORIAL Multi-Species (XSP2) HepG2 Assay for turtle Estrogen Receptor (ERa) (AID 2283812);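 further: human HepG2 liver cells transiently expressing turtle ERa-Gal4 chimeric receptor; actives raise reporter signal above DMSO so AC50 reflects agonist activity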
# Method in brief: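 HepG2 cells transiently transfected with GAL4-UAS reporter units expressing turtle ERa-Gal4 chimera. Reporter mRNA measured after 24 h dosing by RT-PCR, fluorescent labelling and capillary electrophoresis; gain of signal fitted versus DMSO.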
SMILES,AC50,outcome
COP(=S)(OC)SCn1nnc2ccccc2c1=O,16.4 µM (active),inactive
N#Cc1c[nH]cc1-c1cccc2c1OC(F)(F)O2,2.37 µM (active) and 1.02 µM (active),
Cc1c(COC(=O)[C@@H]2[C@H](/C=C(\Cl)C(F)(F)F)C2(C)C)cccc1-c1ccccc1,38.7 µM (active),
C=C(C)CN(CC)c1c([N+](=O)[O-])cc(C(F)(F)F)cc1[N+](=O)[O-],4.03 µM (active) and 12.5 µM (active),
COP(=S)(OC)Oc1ccc([N+](=O)[O-])c(C)c1,31.9 µM (active),
CC(C)NC(=O)N1CC(=O)N(c2cc(Cl)cc(Cl)c2)C1=O,,inactive
CC1(C)C(C=C(Cl)Cl)C1C(=O)OC(C#N)c1cccc(Oc2ccccc2)c1 (centres undefined),18 µM (active),

# Target: Estrogen receptor beta (Homo sapiens) (UniProt Q92731)
# Assay: ATG_hERb_XSP2: Attagene TRANS-FACTORIAL Multi-Species (XSP2) HepG2 Assay for human Estrogen Receptor (ERb) (AID 2283813);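 further: actives raise reporter mRNA above DMSO so AC50 reflects agonist induction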
# Method in brief: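 HepG2 cells transiently transfected with GAL4-UAS reporter units and chimeric human ERb-Gal4, 24 h exposure. Reporter mRNA quantified by RT-PCR with FAM labelling, HpaI digestion and capillary electrophoresis; gain of signal versus DMSO.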
# Estrogen receptor beta (Homo sapiens), sequence (Q92731 whole entry, looked up): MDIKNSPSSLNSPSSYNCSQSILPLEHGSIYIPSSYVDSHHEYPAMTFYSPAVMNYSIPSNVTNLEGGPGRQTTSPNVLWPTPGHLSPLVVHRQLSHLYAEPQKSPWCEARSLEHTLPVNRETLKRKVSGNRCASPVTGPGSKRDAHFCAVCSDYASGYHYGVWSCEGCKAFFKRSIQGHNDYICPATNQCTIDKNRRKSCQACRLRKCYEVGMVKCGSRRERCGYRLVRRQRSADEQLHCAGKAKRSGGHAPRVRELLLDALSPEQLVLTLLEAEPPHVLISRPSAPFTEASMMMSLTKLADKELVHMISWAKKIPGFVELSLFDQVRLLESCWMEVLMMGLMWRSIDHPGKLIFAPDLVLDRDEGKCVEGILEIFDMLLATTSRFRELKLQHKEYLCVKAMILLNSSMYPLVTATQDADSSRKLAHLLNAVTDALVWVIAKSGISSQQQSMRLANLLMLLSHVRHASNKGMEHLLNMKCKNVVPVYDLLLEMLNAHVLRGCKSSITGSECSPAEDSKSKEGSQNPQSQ
SMILES,outcome,AC50
CC1(C)CCC(=Cc2ccc(Cl)cc2)C1(O)Cn1cncn1 (centres undefined),inactive,
CCN(CC)C(=O)C(C)Oc1cccc2ccccc12 (centres undefined),inactive,
COP(=S)(OC)SCn1nnc2ccccc2c1=O,inactive,
Cc1c(COC(=O)[C@@H]2[C@H](/C=C(\Cl)C(F)(F)F)C2(C)C)cccc1-c1ccccc1,inactive,
C=C(C)CN(CC)c1c([N+](=O)[O-])cc(C(F)(F)F)cc1[N+](=O)[O-],inactive,
COP(=S)(OC)Oc1ccc([N+](=O)[O-])c(C)c1,,47.5 µM (active)
CC1(C)C(C=C(Cl)Cl)C1C(=O)OC(C#N)c1cccc(Oc2ccccc2)c1 (centres undefined),inactive,

# Target: GAL4 Transcription Factor (Internal Marker), GAL4 (gene 855828) (UniProt P04386)
# Assay: ATG_GAL4_XSP2: Attagene TRANS-FACTORIAL Multi-Species (XSP2) HepG2 Assay for GAL4 Transcription Factor (Internal Marker) (AID 2283814);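 further: GAL4 reporter mRNA background control in MRTU transfected cells not a receptor target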
# Method in brief: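 HepG2 cells transiently transfected with GAL4-UAS reporter units, stimulated with 3 nM 6-alpha-fluorotestosterone plus 1.5 nM norgestrel, dosed 24 h. Reporter mRNA by RT-PCR/capillary electrophoresis; gain-of-signal fit versus DMSO, background control.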
# GAL4 Transcription Factor (Internal Marker), GAL4 (gene 855828), sequence (P04386 whole entry, looked up, the tested form may be a part): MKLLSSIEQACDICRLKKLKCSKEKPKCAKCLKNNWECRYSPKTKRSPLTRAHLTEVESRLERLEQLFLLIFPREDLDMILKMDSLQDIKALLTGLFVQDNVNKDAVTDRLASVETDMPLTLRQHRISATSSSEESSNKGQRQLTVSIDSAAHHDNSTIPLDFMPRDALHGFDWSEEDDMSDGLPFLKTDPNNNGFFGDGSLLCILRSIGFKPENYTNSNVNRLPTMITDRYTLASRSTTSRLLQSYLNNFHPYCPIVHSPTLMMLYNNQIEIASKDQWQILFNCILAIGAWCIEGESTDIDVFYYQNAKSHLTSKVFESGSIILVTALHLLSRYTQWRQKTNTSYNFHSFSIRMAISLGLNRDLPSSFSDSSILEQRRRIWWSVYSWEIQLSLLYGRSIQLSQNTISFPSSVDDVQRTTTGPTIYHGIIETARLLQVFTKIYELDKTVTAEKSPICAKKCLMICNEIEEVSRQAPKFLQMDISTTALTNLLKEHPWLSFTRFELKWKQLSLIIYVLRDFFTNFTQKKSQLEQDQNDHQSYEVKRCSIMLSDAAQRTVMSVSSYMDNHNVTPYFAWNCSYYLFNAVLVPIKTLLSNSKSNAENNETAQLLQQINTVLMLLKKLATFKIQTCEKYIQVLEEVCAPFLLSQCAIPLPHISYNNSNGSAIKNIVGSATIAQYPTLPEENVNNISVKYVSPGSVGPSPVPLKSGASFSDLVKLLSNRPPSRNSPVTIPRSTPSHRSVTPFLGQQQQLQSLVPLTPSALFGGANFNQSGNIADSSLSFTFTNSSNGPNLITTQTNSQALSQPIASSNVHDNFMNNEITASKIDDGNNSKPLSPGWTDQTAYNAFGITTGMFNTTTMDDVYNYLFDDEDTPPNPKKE
row,SMILES,outcome
1,CC1(C)CCC(=Cc2ccc(Cl)cc2)C1(O)Cn1cncn1 (centres undefined),inactive
2,CSC(=O)c1c(C(F)F)nc(C(F)(F)F)c(C(=O)SC)c1CC(C)C,inactive
3,COP(=S)(OC)SCn1nnc2ccccc2c1=O,inactive
4,Cc1c(COC(=O)[C@@H]2[C@H](/C=C(\Cl)C(F)(F)F)C2(C)C)cccc1-c1ccccc1,inactive
5,CC(C)NC(=O)N1CC(=O)N(c2cc(Cl)cc(Cl)c2)C1=O,inactive

# Target: zebrafish Estrogen Receptor (ER1), esr1 (gene 259252) (UniProt P57717)
# Assay: ATG_zfER1_XSP2: Attagene TRANS-FACTORIAL Multi-Species (XSP2) HepG2 Assay for zebrafish Estrogen Receptor (ER1) (AID 2283816)
# Method in brief: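 HepG2 cells transiently transfected with a GAL4-UAS reporter and a chimeric zebrafish ER1-Gal4 construct, dosed 24 h. Reporter mRNA quantified by RT-PCR, labelling, HpaI digestion and capillary electrophoresis, relative to DMSO.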
# zebrafish Estrogen Receptor (ER1), esr1 (gene 259252), sequence (P57717 whole entry, looked up): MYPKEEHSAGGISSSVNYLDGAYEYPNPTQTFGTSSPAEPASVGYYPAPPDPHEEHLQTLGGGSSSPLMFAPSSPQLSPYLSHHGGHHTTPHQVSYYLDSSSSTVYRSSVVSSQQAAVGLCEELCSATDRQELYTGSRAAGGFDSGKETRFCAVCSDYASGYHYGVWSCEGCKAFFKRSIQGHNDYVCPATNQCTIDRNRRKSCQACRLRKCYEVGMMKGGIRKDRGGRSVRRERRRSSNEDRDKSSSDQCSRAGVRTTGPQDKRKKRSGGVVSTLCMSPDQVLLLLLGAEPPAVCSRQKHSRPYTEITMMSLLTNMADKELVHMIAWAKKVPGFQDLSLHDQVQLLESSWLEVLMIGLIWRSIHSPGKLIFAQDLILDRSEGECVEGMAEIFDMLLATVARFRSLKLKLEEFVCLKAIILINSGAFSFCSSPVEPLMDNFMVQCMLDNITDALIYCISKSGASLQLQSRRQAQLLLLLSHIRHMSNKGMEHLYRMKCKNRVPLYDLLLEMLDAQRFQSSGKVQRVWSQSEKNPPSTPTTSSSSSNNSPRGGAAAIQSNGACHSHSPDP
SMILES,outcome,AC50
CC1(C)CCC(=Cc2ccc(Cl)cc2)C1(O)Cn1cncn1 (centres undefined),inactive,
CSC(=O)c1c(C(F)F)nc(C(F)(F)F)c(C(=O)SC)c1CC(C)C,inactive,
CCN(CC)C(=O)C(C)Oc1cccc2ccccc12 (centres undefined),inactive,
COP(=S)(OC)SCn1nnc2ccccc2c1=O,inactive,
N#Cc1c[nH]cc1-c1cccc2c1OC(F)(F)O2,,25.9 µM (active)
Cc1c(COC(=O)[C@@H]2[C@H](/C=C(\Cl)C(F)(F)F)C2(C)C)cccc1-c1ccccc1,inactive,
C=C(C)CN(CC)c1c([N+](=O)[O-])cc(C(F)(F)F)cc1[N+](=O)[O-],inactive,
COP(=S)(OC)Oc1ccc([N+](=O)[O-])c(C)c1,inactive,
CC(C)NC(=O)N1CC(=O)N(c2cc(Cl)cc(Cl)c2)C1=O,inactive,
